Most compounds without a hit are left out; they make up all but 0.88% or so of the library.
ERG-DNA inh: blocks human ERG Ets domain binding to DNA | P11308 | fluorescence polarization, His-ERG Ets domain / labelled DNA | Potency, µM (top dose mostly 76.9 µM), inactives show top-dose FP activity, negative = inhibition, actives largely listed as inhibitors | actives 0.028% (n = 370,000); active = well fitted inhibition curve with a large enough effect in the polarisation, with a control signal flat; inconclusive = small, poorly fitted or top-dose-only effect, or effect the other way, or a change in a side signal; inactive = no such curve, though single readings can be large or run the other way; the % refers to the polarisation;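 also: polarization taken with two DNA probes labelled with fluorescein and Texas red; % of control where 0% means no effect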
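His-tagged ERG Ets domain (1 uM in the protein solution; 300mM KCl, 50mM Tris-HCl, 1mM EDTA, 1mM DTT, pH 7.5) received compound, then a probe mix of 5 nM fluorescein-DNA and 100nM Texas-615-DNA. Fluorescence polarization was read for both dyes.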
GCN5L2 inh: GCN5L2 (KAT2A) acetyltransferase inhibition | actives 0.21% (n = 390,000) | Q92830 | GCN5L2 HAT assay, ThioGlo1 CoA-SH fluorescence | Potency, µM (top dose mostly 58.9 µM), for the others: at the top dose activity change, negative = inhibition, actives largely listed as inhibitors | AID 504327; also: % is scaled to controls: 0 for no effect and ±100 for the full control effect
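qHTS, 1536-well. 20nM enzyme, pH 7.5 HEPES/EDTA/Tween-20 buffer; 15 min compound preinc., RT. Start: 75uM H3(1-25), 70uM AcCoA, 50uM ThioGlo1. Read Ex340/Em540 at t=0 (autofluorescence flag) and t=20 min.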
APE1 inh: APE1 (human) endonuclease inhibition | P27695 | recombinant APE1, TAMRA/BHQ-2 abasic DNA cleavage fluorescence | Potency, µM (series often up to 65.8 µM), for inactives: top-dose activity change, negative = inhibition, most hits filed as inhibitors | actives 0.35% (n = 350,000);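 also: plate controls were vehicle for no effect and reference inhibitor for full effect; nearly all actives have a fitted effect of over 55% in size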
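APE1 at 0.75 nM preincubated 15 min at room temperature with compound. Reaction then started with 50 nM double-stranded THF-abasic substrate labelled with TAMRA/BHQ-2, and 525/598 nm fluorescence read kinetically. Activity taken as third-minus-first read difference, normalized to DMSO and NSC13755 controls.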
RECQ1 inh-1: inhibitors of human RECQ1 DNA helicase. RECQ1 DNA unwinding, red fluorescence kinetic read. actives 0.54% (n = 240,000). AID 2549. P46063. Potency, µM (top dose mostly 57.3 µM), without a hit: at the top dose activity, negative = inhibition, actives largely listed as inhibitors;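 also: plate controls were vehicle for no effect and no enzyme for full effect; nearly all actives have a fitted effect of over 30% in size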
Target sequence (P46063 whole entry, looked up): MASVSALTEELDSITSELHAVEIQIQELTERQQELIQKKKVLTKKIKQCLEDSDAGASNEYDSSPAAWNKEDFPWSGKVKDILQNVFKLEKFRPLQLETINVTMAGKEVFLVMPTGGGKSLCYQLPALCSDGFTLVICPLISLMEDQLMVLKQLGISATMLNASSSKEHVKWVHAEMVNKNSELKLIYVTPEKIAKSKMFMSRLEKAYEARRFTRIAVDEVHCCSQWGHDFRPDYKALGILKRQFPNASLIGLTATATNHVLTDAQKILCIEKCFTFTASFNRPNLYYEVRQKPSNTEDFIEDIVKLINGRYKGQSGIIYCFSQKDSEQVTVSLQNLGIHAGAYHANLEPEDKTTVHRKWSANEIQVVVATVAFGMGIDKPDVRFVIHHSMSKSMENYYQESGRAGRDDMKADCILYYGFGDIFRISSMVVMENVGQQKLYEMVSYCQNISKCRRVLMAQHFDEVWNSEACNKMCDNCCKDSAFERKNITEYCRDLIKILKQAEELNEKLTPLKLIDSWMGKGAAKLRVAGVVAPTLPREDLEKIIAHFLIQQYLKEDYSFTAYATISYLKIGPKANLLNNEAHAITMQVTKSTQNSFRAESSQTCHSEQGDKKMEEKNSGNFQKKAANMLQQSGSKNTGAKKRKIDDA
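50 nM RECQ1T1 preincubated 15 min with compound in Tris pH 8.0 buffer with MgCl2, DTT, Tween-20 and 2.5 ug/ml poly(dI-dC); started with 200 nM TAMRA/BHQ-2 forked duplex and 2 mM ATP. Unwinding read as fluorescence (525/598 nm), two reads 2 h apart.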
WRN inhibitor: WRN helicase (human) inhibition | Q14191 | WRN helicase unwinding, fluorescent forked duplex, kinetic | Potency, µM (highest dose often 114 µM), inactives show top-dose activity change, negative = inhibition, usual class: inhibitors | actives 0.46% (n = 360,000); also: % is scaled to controls: 0 for no effect and ±100 for the full control effect; nearly all actives have a fitted effect of over 55% in size
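Fluorescence dequenching readout, ex 525 nm/em 598 nm, kinetic mode: forked duplex DNA (100 nM final) with adjacent fluorophore and quencher unwound by WRN (20 nM final) with 2 mM ATP. Compound preincubation 15 min, room temperature.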
BLM inh: inhibitors of human Bloom syndrome helicase BLM | AID 2528 | actives 0.2% (n = 350,000) | recombinant BLM DNA unwinding, fluorescence dequenching | P54132 | Potency, µM (doses to about 56.1 µM), inactives show top-dose activity change, negative = inhibition, most hits filed as inhibitors;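 also: plate controls were vehicle for no effect and no enzyme for full effect; nearly all actives have a fitted effect of over 35% in size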
RECQ1 conf: confirmation of human RECQ1 helicase inhibitors; RECQ1 helicase DNA unwinding, fluorescence; Potency, µM (series often up to 229 µM), inactives show at the highest dose activity change, negative = inhibition, hits mostly inhibitors; actives 28% (n = 610); AID 2708; shares compounds with RECQ1 inh-1; also: % is scaled to controls: 0 for no effect and ±100 for the full control effect; nearly all actives have a fitted effect of over 45% in size
ADP FP counter: displaces ADP in a fluorescence polarization counter-screen for RECQ1 hits | shares compounds with RECQ1 inh-1 | ADP fluorescence polarization displacement counterscreen | Potency, µM (highest dose often 228 µM), without a hit: at the top dose activity change, negative = inhibition, usual class: inhibitors | actives 27% (n = 530); also: % is scaled to controls: 0 for no effect and ±100 for the full control effect; nearly all actives have a fitted effect of over 45% in size
RECQ1 inh-2: confirmation of human RECQ1 helicase inhibitors | AID 504841 | actives 15% (n = 1,100) | shares compounds with RECQ1 inh-1 | Potency, µM (titrated, usually from 119 µM), inactives show at the highest dose activity, negative = inhibition, actives largely listed as inhibitors | recombinant RECQ1 DNA unwinding, red fluorescence; also: % is scaled to controls: 0 for no effect and ±100 for the full control effect; nearly all actives have a fitted effect of over 50% in size
* hit, by the source's call; i = inactive; ? = inconclusive; . = not tested or not shown; [ ] = dose if it differs, or a comment. Unless noted, calls follow the shape of the dose curve; as a rule, active = well fitted curve in the direction sought with a large enough effect; inconclusive = small, poorly fitted or top-dose-only effect, or another doubt; inactive = no such curve, though single readings can be large; an effect the other way counts as inactive or inconclusive. Potency is read from the fitted curve at half-maximal effect.

SMILES	ERG-DNA inh	GCN5L2 inh	APE1 inh	RECQ1 inh-1	WRN inhibitor	BLM inh	RECQ1 conf	ADP FP counter	RECQ1 inh-2
C=CCn1c(SCC(=O)NCC2CCCO2)nc2scc(-c3ccco3)c2c1=O (centres undefined)	-15%	-17%	?	?	-1%[11.6 µM]	-23%	.	.	?
N#C/C(=C\c1ccc(C(=O)O)cc1)c1nc2sc3c(c2c(=O)[nH]1)CCCC3	11%	?	?	25µM*	?	?	.	.	?
O=C1CSC(=S)N1/N=C/c1ccc(O)c(O)c1O	63%	?	0.35µM*	2.2µM*	10µM*	?	?	.	.
N/C(=N\OC(=O)c1cccs1)c1cccc([N+](=O)[O-])c1	0%	-6%	13%	45µM*	7%	-7%	.	.	-8%
Cc1ccc(CNc2ccc(N3CCNCC3)cc2)cc1	.	.	16%	.	.	.	.	.	.
CCOC(=O)C1=C(C)N=c2s/c(=C/c3ccccc3)c(=O)n2C1c1ccc(OC)c(OC)c1 (centres undefined)	9%	-1%	-3%	-12%	15%	0%	.	.	.
CCn1cc(/C=N/NC(=O)COc2cccc3cccnc23)c2ccccc21	1%	-3%	-6%	-18%	?	-4%	.	.	.
Cc1cc2c(cc1C)-c1nnnn1C(N1CCCC1)C(=O)N2 (centres undefined)	.	.	.	.	5%	.	.	.	.
CCc1nnc(NC(=O)c2cc(C)nc3ccccc23)s1	-2%	-1%	-9%	i	-10%	-2%	.	.	.
O=C(O)CN1C(=O)N/C(=C\c2cccn2-c2ccc(P(=O)(O)O)cc2)C1=O	.	-8%	3%	.	.	.	.	.	.
COc1ccc(CN(C(=O)c2ccc(-c3ccccc3)[nH]2)C(C(=O)NCC2CCCO2)c2ccc(C)o2)cc1 (centres undefined)	3%	-16%	6%	25µM*	-7%	-12%	.	.	-12%
Cc1ccc(S(=O)(=O)N(C)C)cc1NC(=O)COC(=O)c1n[nH]c(=O)c2ccccc12	-2%	0%	2%	-5%	-2%	3%	13%	?	.
C[C@H](NC(c1cccc2nc(O)c(O)nc12)P(=O)(O)O)c1ccc(Br)cc1 (some centres undefined)	.	-10%	-7%	-4%	.	1%	.	.	.
Cc1ccc(-c2nc3ncccc3o2)cc1NC(=O)COc1ccc(C(C)C)cc1	-10%	11%	.	.	.	-15%	.	.	.
Nc1ccc(C(=O)OCC(=O)N2c3ccccc3Sc3ccccc32)cc1[N+](=O)[O-]	3%	-6%	-7%	28µM*	-5%	-11%	.	.	-10%
CCCN(CCC)C(=O)CC(c1ccc(F)cc1)c1ccco1 (centres undefined)	-7%	-7%	-1%	-10%	-8%	-7%	.	.	.
N=C1/C(=C/c2coc3ccccc3c2=O)C(=O)N=C2SC(c3ccco3)=NN12	23%	-23%	11%	28µM*	40µM*	?	.	.	50µM*
O=C(CN1C(=O)c2ccccc2S1(=O)=O)NCCSCc1c(F)cccc1Cl	?	-5%	19%	.	-11%	-2%	.	.	.
c1cc(-c2noc(CCC3CCCC3)n2)ccn1	-1%	1%	-4%	?	-1%	0%	.	.	-15%
CC(C)(C)OC(=O)NC(NC(=O)OCC1c2ccccc2-c2ccccc21)C(=O)O (centres undefined)	.	28%	0%	-13%	.	2%	.	.	.
COc1ccc(-n2cccc2/C=C2\C(=N)N3N=C(c4ccco4)SC3=NC2=O)cc1	14%	?	10µM*	?	?	13µM*	.	.	7.1µM*
Cc1cc(=O)n(CC(=O)N2CCN(c3ccc(F)cc3)CC2)c2c1c(C)nn2C	0%	-7%	.	.	.	1%	.	.	.
CC1(C)SC2C(C(=O)O)N=C(Cc3ccccc3)N2C1C(=O)O (centres undefined)	-7%	.	.	.	10%	.	.	.	.
Cc1oc2c(c(=O)c1C)C(=O)CC(c1ccccc1)C2 (centres undefined)	2%	-2%	2%	i	-4%	-11%	.	.	.
CCOc1ccccc1NC(=O)c1nnn(CC(=O)Nc2ccccc2CC)c1N	10%	1%	.	.	.	-2%	.	.	.
SMILES	ERG-DNA inh	GCN5L2 inh	APE1 inh	RECQ1 inh-1	WRN inhibitor	BLM inh	RECQ1 conf	ADP FP counter	RECQ1 inh-2
CCOC(=O)c1cc(-c2ccccc2)n(CCC(=O)Nc2ccc(C(F)(F)F)cc2)c1C	0%	-7%	.	.	.	-12%	.	.	.
Cc1ccc(S(=O)(=O)Nc2ccc(Br)cc2C(NCC(=O)O)c2ccccc2)cc1 (centres undefined)	4%	33%	7%	-2%	-8%	1%	.	.	.
COc1ccc(NCc2nnc(SCC(=O)Nc3nc(-c4ccccc4)cs3)n2-c2ccccc2)cc1	-1%	0%	2%	4%	-10%	1%	15%	?	.
C(=C\c1ccco1)/c1ccc2ccccc2n1	-5%	-28%	?	8.9µM*	-10%	?	?	45µM*	-1%
COc1ccc(-c2csc(N3CCN(c4cc(C)nc5ccccc45)CC3)n2)cc1OC	-1%	-12%	?	14µM*	-5%	-5%	-3%[114 µM]	?	-11%
COc1cccc([C@@H]2Oc3ccc(OC)cc3C(=O)[C@H]2OC(=O)NCCOc2ccccc2)c1	.	.	1%	1%	.	-2%	.	.	.
Cc1ccc(NS(=O)(=O)c2ccc(NC(=O)c3cccc(NC(=O)C(C)C)c3)cc2)cc1	-2%	4%	-3%	?	-6%	-11%	.	.	-17%
CN(C)c1ccc(N2C(=O)CSC2=S)cc1	?	1%	10µM*	?	?	-3%	.	.	-24%
COc1c(CC=C(C)C)cc(C2CC(=O)c3c(O)cc(O)cc3O2)cc1CC=C(C)C (centres undefined)	2%	?	-1%	-26%	-7%	-20%	.	.	.
COc1cccc(CN2CCN(C(=O)c3ccc(-c4ccccc4)cc3)CC2)c1	-2%	-3%	13%	25µM*	-11%	-2%	.	.	-27%

From PubChem BioAssay
